From PubChem BioAssay (NCATS)
Results filed as inconclusive are left out. Active and inactive are the calls of the source. The call rests on the fitted dose curve; in most records, active means well fitted inhibition curve with a large enough effect; inconclusive means small, poorly fitted or top-dose-only effect; inactive means flat fitted curve, though single readings scatter.

Columns and labels:
Test in all cases: qHTS profiling for inhibitors of Plasmodium falciparum proliferation (AID 504749); further: nearly all actives have a fitted effect of over 60% in size
Conditions in all cases: P. falciparum in erythrocytes, SYBR Green DNA, 72 h; series mostly up to 28.7 µM
[1] = tested on: CP291
Procedure, shortened: (§1)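 Quantitative HTS: compounds pinned into medium, infected erythrocytes added (0.3% parasitemia, 2.5% hematocrit), 72 h culture at 37 C under 5% CO2. Saponin/Triton lysis with SYBR Green I, overnight RT, then fluorescence read.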

[2] = tested on: CP297
Procedure, shortened: as §1

[3] = tested on: CP305
Procedure, shortened: as §1

[4] = tested on: CP325
Procedure, shortened: as §1

[5] = tested on: CP335
Procedure, shortened: as §1

[6] = tested on: DFO2036
Procedure, shortened: as §1

[7] = tested on: DIV14
Procedure, shortened: as §1

[8] = tested on: DIV17
Procedure, shortened: as §1

[9] = tested on: DIV30
Procedure, shortened: as §1

[10] = tested on: Dd2
Procedure, shortened: as §1

[11] = tested on: ECU
Procedure, shortened: as §1

[12] = tested on: FAB9
Procedure, shortened: as §1

[13] = tested on: GB4
Procedure, shortened: as §1

[14] = tested on: HB3
Procedure, shortened: as §1

[15] = tested on: ICS
Procedure, shortened: as §1

[16] = tested on: JCK
Procedure, shortened: as §1

[17] = tested on: N140
Procedure, shortened: as §1

[18] = tested on: P93_24
Procedure, shortened: as §1

[19] = tested on: CP315
Procedure, shortened: as §1

[20] = tested on: CP329
Procedure, shortened: as §1

Measured: Potency
Potency means the concentration at half of the fitted maximal effect.

COc1ccc(/C=C/C(=O)c2ccc(OC)cc2OC)cc1
active: [1] 8.49 µM | [2] 8.49 µM | [3] 6.01 µM | [4] 12 µM | [5] 6.75 µM | [6] 7.94 µM | [7] 10.7 µM | [8] 16.9 µM | [9] 12 µM | [10] 7.08 µM | [11] 8.91 µM | [12] 8.91 µM | [13] 7.57 µM | [14] 10 µM | [15] 12.6 µM | [16] 8.91 µM | [17] 11.2 µM | [18] 8.91 µM

CCN(CC)CCOc1ccc(C(O)(Cc2ccc(Cl)cc2)c2ccc(C)cc2)cc1 (configuration not stated)
inactive: [12]
active: [1] 13.5 µM | [2] 16.9 µM | [5] 12 µM | [7] 9.53 µM | [8] 15.1 µM | [10] 10 µM | [13] 13.5 µM | [15] 8.91 µM | [18] 8.91 µM

Oc1c(Cl)cc(Cl)cc1Sc1cc(Cl)cc(Cl)c1O
not listed: [2]
inactive: all other assays above

COc1cccc(CCc2ccccc2OCC(CN(C)C)OC(=O)CCC(=O)O)c1 (configuration not stated)
active: [1] 12 µM | [2] 3.38 µM | [3] 7.57 µM | [19] 15.1 µM | [20] 12 µM | [5] 3.79 µM | [6] 11.2 µM | [7] 2.13 µM | [8] 2.39 µM | [9] 6.75 µM | [10] 1.41 µM | [11] 4.47 µM | [13] 2.13 µM | [14] 12.6 µM | [15] 1.12 µM | [16] 10 µM | [17] 2.82 µM | [18] 4.47 µM

Oc1ccc(Cl)cc1Sc1cc(Cl)ccc1O
active: [15] 8.91 µM
not listed: [2] | [5] | [7] | [8] | [9] | [11] | [13]
inactive: all other assays above

CCCN1CCCC[C@H]1C(=O)Nc1c(C)cccc1C
active: [13] 15.1 µM
not listed: [2] | [3] | [4] | [5] | [7] | [8] | [10]
inactive: all other assays above

CCN(CC)CCOC(=O)C(c1ccccc1)C1CCCCC1 (configuration not stated)
active: [7] 5.36 µM | [10] 11.2 µM
not listed: [1] | [8] | [11] | [13] | [15] | [18] | [20]
inactive: all other assays above

CCCCCCCCCCCCCCNCCO
inactive: [1] | [19] | [4] | [20] | [5] | [9] | [12] | [16]
active: [6] 17.8 µM | [10] 10 µM | [14] 10 µM | [15] 6.31 µM | [17] 14.1 µM

CC(=O)Oc1ccc(C(c2ccc(OC(C)=O)cc2)c2ccccn2)cc1
not listed: [1] | [16]
inactive: all other assays above

O=C1[C@H]2CCCC[C@H]2C(=O)N1CCCCN1CCN(c2nsc3ccccc23)CC1
not listed: [2] | [7] | [8] | [13] | [14] | [15] | [18]
inactive: all other assays above

COc1c(C)c2c(c(O)c1C/C=C(\C)CCC(=O)O)C(=O)OC2
active: [1] 4.05 µM | [2] 5.1 µM | [3] 4.05 µM | [20] 6.42 µM | [5] 3.22 µM | [6] 2.51 µM | [7] 6.42 µM | [8] 6.42 µM | [9] 5.1 µM | [10] 3.55 µM | [11] 5.01 µM | [13] 5.1 µM | [15] 3.55 µM | [17] 3.16 µM | [18] 2.82 µM

CCN(CC)CCNC(=O)COc1ccc(Cl)cc1
active: [10] 12.6 µM | [15] 12.6 µM | [17] 12.6 µM | [18] 11.2 µM
not listed: [2] | [6] | [7] | [8] | [11] | [13]
inactive: all other assays above

Oc1c(I)cc(Cl)c2cccnc12
not listed: [1] | [6] | [7] | [13] | [15] | [17]
inactive: all other assays above

O=S1(=O)c2cccc3cccc(c23)N1CCCN1CCN(c2ccc(F)cc2)CC1
not listed: [1] | [7] | [8] | [15]
inactive: all other assays above
